Inconclusive results are not listed. A call without a number means that no potency is given here. Calls of active or inactive are those of the source. Calls come from the whole dose curve; as a rule, active = well fitted inhibition curve with a large enough effect; inconclusive = small, poorly fitted or top-dose-only effect; inactive = flat fitted curve, though single readings scatter.
Test: Primary qHTS for inhibitors of nuclear receptor binding SET domain protein 2 (NSD2) in an isogenic RCH-ACV NSD2 p.E1099K mutant (9B) (AID 1645876); note: nearly all actives have a fitted effect of over 70% in size

Question: Which Potency does the source give for `Nc1ccn(CC(CO)OCP(=O)(O)O)c(=O)n1` (stereo unspecified) here?
Answer: inactive
